Measured values reported in PubChem BioAssay (NCATS).
Results filed as inconclusive are left out. The source holds several records for some structures; these can differ, active in one and inactive in another. Calls of active or inactive are those of the source. Unless noted, calls come from the whole dose curve; as a rule, active = well fitted curve in the direction sought with a large enough effect; inconclusive = small, poorly fitted or top-dose-only effect, or another doubt; inactive = no such curve, though single readings can be large; an effect the other way counts as inactive or inconclusive.

Experiments:
[1] = Cell Viability - LYMP2-001 (AID 921); note: potency is the fitted concentration of half-maximal effect; nearly all actives have a fitted effect of over 70% in size
Outline: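 Human lymphoblastoid LYMP2-001 cells, 2500 per well, in complete medium, treated 24 h at 37 C. Viability from cellular ATP by CellTiter-Glo luminescence; AC50 from Hill-equation fits of qHTS concentration-response.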

[2] = Cell Viability - LYMP2-009 (AID 968); note: potency is the fitted concentration of half-maximal effect; nearly all actives have a fitted effect of over 55% in size
[3] = Cell Viability - LYMP2-011 (AID 969);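 note: potency is the fitted concentration of half-maximal effect; cells exposed to compound for 24 hours; nearly all actives have a fitted effect of over 60% in size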
Outline: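 Cells seeded at 2500 per well rest 5 hr before compound addition, then incubate 24 hr at 37 C. CellTiter-Glo reagent is added for 30 min at room temperature before luminescence detection.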

[4] = Cell Viability - LYMP2-013 (AID 970); note: potency is the fitted concentration of half-maximal effect; nearly all actives have a fitted effect of over 55% in size
Outline: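 In complete culture medium, human lymphoblastoid cells were dosed for 24 hr at 37 C, with tetraoctylammonium bromide (6.4pM to 92 uM) as positive control. Viability reflects luciferase-based ATP signal; AC50 derived from concentration-response curves.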

[5] = Cell Viability - LYMP2-015 (AID 971); note: potency is the fitted concentration of half-maximal effect; nearly all actives have a fitted effect of over 55% in size
Outline: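 AC50 values reflect Hill-model fits of ATP-based luminescence (CellTiter-Glo) from a human lymphoblastoid line, 2500 cells/well, treated 24 hr at 37 C.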

[6] = Cell Viability - LYMP2-017 (AID 972);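 note: potency is the fitted concentration of half-maximal effect; cells exposed to compound for 24 hours at 37 °C; nearly all actives have a fitted effect of over 55% in size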
Outline: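 In this qHTS format, lymphoblastoid cells in complete medium receive test compound for a day at 37 C before ATP content is quantified by luciferase luminescence. Reported AC50 figures come from standard Hill-equation curve fitting.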

[7] = Cell Viability - LYMP2-019 (AID 973)
Outline: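 AC50 values come from Hill-equation modelling of qHTS concentration-response curves, where viability is measured as luciferase-based ATP luminescence in the lymphoblastoid line after 24 hr compound exposure in complete culture medium.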

[8] = Cell Viability - LYMP2-021 (AID 974)
Outline: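 In qHTS format, compounds are tested against 2500 lymphoblastoid cells per well for 24 h; viable cell number is inferred from ATP-driven luciferase light, and Hill-equation fitting yields AC50 values.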

[9] = Cell Viability - LYMP2-023 (AID 975)
Outline: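 In this qHTS, ATP-based luciferase luminescence (CellTiter-Glo) is quantified in human lymphoblastoid cells after 24 hr compound treatment at 37 C; tetraoctylammonium bromide serves as positive control. Concentration-response curves are Hill-fitted to give AC50.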

[10] = Cell Viability - LYMP2-002 (AID 977);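 note: potency is the fitted concentration of half-maximal effect; compound exposure lasted 24 h at 37 °C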
Outline: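 In this qHTS viability screen, 2500 human lymphoblastoid cells per well receive compound for 24 hr at 37 C, and luciferase-based ATP luminescence gives the viability signal. Tetraoctylammonium bromide serves as positive control.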

[11] = Cell Viability - LYMP2-006 (AID 978);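 note: potency is the fitted concentration of half-maximal effect; cells exposed to compound for 24 hours; nearly all actives have a fitted effect of over 60% in size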
Outline: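 Human lymphoblastoid cells (LYMP2-006), 2500/well in complete medium, were treated with compound for 24 hr at 37 C. Cellular ATP was read by CellTiter-Glo luminescence after 30 min, and AC50 values came from Hill-equation fits of concentration-response data.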

[12] = Cell Viability - LYMP2-007 (AID 979);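 note: potency is the fitted concentration of half-maximal effect; cells exposed to compound for 24 h before reading; nearly all actives have a fitted effect of over 60% in size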
Outline: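 Measured via luciferase-based ATP quantitation: lymphoblastoid cells, 24 hr compound exposure at 37 C, AC50 from Hill fits.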

[13] = Cell Viability - LYMP2-008 (AID 980); note: potency is the fitted concentration of half-maximal effect; nearly all actives have a fitted effect of over 60% in size
Outline: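 Measured: ATP-dependent luminescence, proportional to viable cell number, in human lymphoblastoid cells treated 24 hr with compound in complete culture medium. Values are AC50s from Hill-equation modelling of qHTS titrations.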

[14] = Cell Viability - LYMP2-010 (AID 981)
Outline: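 This 24 hr viability screen uses LYMP2-010 lymphoblastoid cells, quantifies ATP via luciferase luminescence, and derives AC50 from Hill fits of qHTS concentration-response data.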

[15] = Cell Viability - LYMP2-012 (AID 982)
[16] = Cell Viability - LYMP2-014 (AID 983); note: potency is the fitted concentration of half-maximal effect; nearly all actives have a fitted effect of over 50% in size
Outline: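 Quantitative HTS in lymphoblastoid cells: 24 hr compound exposure, then CellTiter-Glo ATP luminescence. Positive control was tetraoctylammonium bromide, 6.4pM to 92 uM.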

[17] = Cell Viability - LYMP2-016 (AID 984)
Outline: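 Human lymphoblastoid LYMP2-016 cells, 2500 per well, treated with compounds for 24 h at 37 C. Viability read as intracellular ATP by CellTiter-Glo luminescence after 30 min at room temperature; AC50 from Hill fits of concentration-response.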

[18] = Cell Viability - LYMP2-018 (AID 985); note: potency is the fitted concentration of half-maximal effect; nearly all actives have a fitted effect of over 50% in size
Outline: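 In this qHTS viability assay, cells are treated for 24 hr and cellular ATP is quantified by luciferase-based luminescence, with tetraoctylammonium bromide as positive control.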

[19] = Cell Viability - LYMP2-020 (AID 986)
Outline: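 Cells at 2500 per well receive a 24 hr compound exposure at 37 C. Viability is measured as ATP-dependent luciferase luminescence, with AC50 modeled from qHTS concentration-response curves.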

[20] = Cell Viability - LYMP2-022 (AID 987)
Outline: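 In this qHTS cytotoxicity screen, compound titrations were incubated 24 hr at 37 C with human lymphoblastoid cells in complete medium. Luciferase-based ATP luminescence provided the viability signal.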

[21] = Cell Viability - LYMP2-024 (AID 988)
Outline: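 Cells at 2500 per well received compound for 24 hr after a 5 hr settling period. Viability was scored by CellTiter-Glo luminescence, with AC50 from Hill fits.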

[22] = Cell Viability - LYMP2-026 (AID 989); note: potency is the fitted concentration of half-maximal effect; nearly all actives have a fitted effect of over 50% in size
Outline: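 Acute toxicity screen in complete culture medium, with 24 hr compound exposure at 37 C. Viability read as cellular ATP via luciferase reaction, with tetraoctylammonium bromide (6.4pM to 92 uM) as positive control.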

[23] = target: Glucocorticoid receptor (Homo sapiens) (UniProt P04150); assay: qHTS assay for small molecule antagonists of glucocorticoid receptor signaling (AID 588533; active = well fitted inhibition curve with a large enough effect in the signal ratio, with a control signal flat, not every such curve was filed as active; the % refers to the signal ratio;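 note: cells stimulated with 2 nM dexamethasone as agonist; % is set by controls: 0 for no effect and ±100 for the full control effect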)
Chain of Glucocorticoid receptor (Homo sapiens) (P04150 whole entry, looked up): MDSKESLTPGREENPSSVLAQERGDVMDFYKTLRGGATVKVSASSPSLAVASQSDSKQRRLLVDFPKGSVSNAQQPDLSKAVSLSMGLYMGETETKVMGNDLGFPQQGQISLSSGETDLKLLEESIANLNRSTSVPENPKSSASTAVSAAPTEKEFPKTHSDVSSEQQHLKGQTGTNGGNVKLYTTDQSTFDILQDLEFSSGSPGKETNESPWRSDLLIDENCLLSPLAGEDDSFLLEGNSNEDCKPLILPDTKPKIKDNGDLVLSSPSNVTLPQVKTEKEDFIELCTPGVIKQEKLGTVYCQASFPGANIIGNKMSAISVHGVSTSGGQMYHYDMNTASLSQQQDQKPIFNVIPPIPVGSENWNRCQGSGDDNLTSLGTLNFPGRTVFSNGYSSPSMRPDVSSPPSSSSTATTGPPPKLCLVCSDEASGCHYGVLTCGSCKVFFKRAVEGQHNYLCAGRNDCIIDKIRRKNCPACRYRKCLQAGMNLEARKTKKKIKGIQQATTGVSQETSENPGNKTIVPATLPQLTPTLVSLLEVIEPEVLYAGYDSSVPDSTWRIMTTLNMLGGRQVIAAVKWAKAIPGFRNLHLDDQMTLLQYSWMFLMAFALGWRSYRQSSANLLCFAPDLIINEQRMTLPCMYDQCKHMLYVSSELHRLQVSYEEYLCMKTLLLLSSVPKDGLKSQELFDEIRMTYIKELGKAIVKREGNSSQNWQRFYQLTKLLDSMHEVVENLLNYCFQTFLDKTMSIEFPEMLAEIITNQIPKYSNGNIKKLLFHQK
Outline: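 Antagonist-mode qHTS: compound titrations added to GRE-bla HeLa cells, then dexamethasone 2 nM final; 18 h, 37 C. CCF4 FRET fluorescence normalized to dexamethasone and DMSO; IC50 from Hill fit.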

[24] = target: Peroxisome proliferator-activated receptor delta (Homo sapiens) (UniProt Q03181); assay: qHTS assay for small molecule agonists of peroxisome proliferator-activated receptor delta signaling (AID 588534; calls by dose curve;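 note: 0% = DMSO basal wells and 100% = positive control agonist at 10 µM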)
Chain of Peroxisome proliferator-activated receptor delta (Homo sapiens) (Q03181 whole entry, looked up): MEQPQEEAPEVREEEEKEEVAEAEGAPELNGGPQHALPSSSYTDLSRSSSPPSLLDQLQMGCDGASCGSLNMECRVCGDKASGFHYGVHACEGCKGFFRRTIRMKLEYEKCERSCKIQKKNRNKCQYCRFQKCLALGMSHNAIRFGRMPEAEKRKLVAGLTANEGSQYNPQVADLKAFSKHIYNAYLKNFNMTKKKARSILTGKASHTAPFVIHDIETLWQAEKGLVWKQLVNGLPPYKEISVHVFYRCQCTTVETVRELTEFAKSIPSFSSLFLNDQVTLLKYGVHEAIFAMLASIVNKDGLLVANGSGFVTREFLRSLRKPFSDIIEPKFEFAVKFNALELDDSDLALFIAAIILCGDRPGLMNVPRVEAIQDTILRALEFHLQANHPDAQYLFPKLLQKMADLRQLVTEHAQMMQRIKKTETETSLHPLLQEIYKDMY
Outline: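 EC50 and efficacy values derive from Hill fits of a concentration series in a beta-lactamase reporter cell assay. Exposure is 18 hrs at 37 C, with CCF4 fluorescence as the readout.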

[25] = target: Voltage-gated inwardly rectifying potassium channel KCNH2 (Homo sapiens) (UniProt Q12809); assay: qHTS Assay for Small Molecule Inhibitors of the Human hERG Channel Activity (AID 588834);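 note: potency is the fitted concentration of half-maximal effect; lower thallium flux fluorescence means stronger hERG block; nearly all actives have a fitted effect of over 50% in size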
Chain of Voltage-gated inwardly rectifying potassium channel KCNH2 (Homo sapiens) (Q12809 whole entry, looked up): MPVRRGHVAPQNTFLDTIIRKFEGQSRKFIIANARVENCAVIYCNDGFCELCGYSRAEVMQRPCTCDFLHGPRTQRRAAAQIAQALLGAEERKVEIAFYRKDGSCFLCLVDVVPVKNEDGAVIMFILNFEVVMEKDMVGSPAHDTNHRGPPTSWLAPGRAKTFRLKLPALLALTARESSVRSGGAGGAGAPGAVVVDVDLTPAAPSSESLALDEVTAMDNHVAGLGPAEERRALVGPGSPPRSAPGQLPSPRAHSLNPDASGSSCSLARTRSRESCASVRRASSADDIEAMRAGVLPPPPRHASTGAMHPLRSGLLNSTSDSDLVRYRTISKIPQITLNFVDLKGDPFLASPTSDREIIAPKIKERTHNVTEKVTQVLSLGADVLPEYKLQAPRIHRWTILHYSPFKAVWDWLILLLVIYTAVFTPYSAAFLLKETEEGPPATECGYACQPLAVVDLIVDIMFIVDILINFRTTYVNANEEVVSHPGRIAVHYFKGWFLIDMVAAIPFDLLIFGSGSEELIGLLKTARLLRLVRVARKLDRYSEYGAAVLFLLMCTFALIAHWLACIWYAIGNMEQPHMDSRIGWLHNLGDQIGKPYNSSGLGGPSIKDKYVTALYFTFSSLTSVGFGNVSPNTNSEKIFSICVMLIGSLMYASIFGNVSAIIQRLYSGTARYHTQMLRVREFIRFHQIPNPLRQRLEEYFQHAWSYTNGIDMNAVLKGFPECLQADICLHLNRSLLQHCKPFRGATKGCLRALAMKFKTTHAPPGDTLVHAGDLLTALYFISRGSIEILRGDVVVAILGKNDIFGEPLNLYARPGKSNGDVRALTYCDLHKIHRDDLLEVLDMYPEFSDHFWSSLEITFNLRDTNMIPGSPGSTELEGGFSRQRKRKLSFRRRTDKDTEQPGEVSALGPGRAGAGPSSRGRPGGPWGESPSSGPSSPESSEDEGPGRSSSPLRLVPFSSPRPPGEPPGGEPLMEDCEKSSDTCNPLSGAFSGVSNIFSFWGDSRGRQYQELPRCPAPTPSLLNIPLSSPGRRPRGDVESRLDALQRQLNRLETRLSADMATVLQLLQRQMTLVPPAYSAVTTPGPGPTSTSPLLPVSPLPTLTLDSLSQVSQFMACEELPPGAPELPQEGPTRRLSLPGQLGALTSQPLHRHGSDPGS
Outline: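 Thallium serves as surrogate for K+ influx through BacMam-delivered hERG in U2OS cells. Compounds are added for about 10 minutes after dye loading; stimulation buffer then starts flux, monitored kinetically on FDSS.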

[26] = qHTS assay for small molecule agonists of the antioxidant response element (ARE) signaling pathway (AID 651741; active = well fitted activation curve with a large enough effect in the signal ratio; the % refers to the signal ratio; note: % of control where 0% means no effect)
Outline: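 Beta-lactamase reporter expression driven by the antioxidant response element in HepG2 cells was detected by fluorescence with LiveBLAzer B/G FRET substrate (2 h, room temperature) following 16 h compound treatment at 37 C.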

[27] = qHTS assay for small molecule activators of the p53 signaling pathway (AID 651743; active = well fitted activation curve with a large enough effect in the signal ratio, not every such curve was filed as active; the % refers to the signal ratio; note: series mostly up to about 92 µM; % of control where 0% means no effect); settings: HCT-116 p53RE-bla, beta-lactamase FRET ratio, 16 h; activation: stronger effect = higher value
Outline: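 Here HCT-116 cells with an integrated p53-responsive beta-lactamase gene were incubated with compounds (16 hours, 37 C) after a 5-hour plating period; beta-lactamase activity was detected as fluorescence intensity via B/G FRET substrate.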

[28] = qHTS assay to identify small molecules that stimulate interleukin-8 (IL-8) secretion (AID 651758; active = well fitted activation curve with a large enough effect in the signal ratio; the % refers to the signal ratio; note: potency is the fitted concentration of half-maximal effect)
Outline: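 Quantitative HTS in THP-1 monocytic cells at 2000 cells per well, with 16 hrs compound incubation at 37 C. IL-8 in the medium was then quantified by HTRF immunoassay, read after 1-3 hrs at room temperature.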

[29] = qHTS assay for small molecule antagonists of the retinoid-related orphan receptor gamma (ROR-gamma) signaling pathway - cell viability counter screen (AID 720652; active = well fitted curve in the direction sought with a large enough effect in the repeat runs; an effect the other way counts as inactive or inconclusive;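 note: potency is the fitted concentration of half-maximal effect; compound exposure lasted 16 hr before ATP read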)
Outline: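 ATP-based viability readout in the ROR-gamma reporter CHO cells after 16 hr compound exposure under doxycycline induction.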

[30] = qHTS assay for small molecule agonists of the antioxidant response element (ARE) signaling pathway measured by Nrf2-dependant transcriptional activity - cell viability counter screen (AID 720653; active = well fitted curve in the direction sought with a large enough effect in the repeat runs; an effect the other way counts as inactive or inconclusive; note: potency is the fitted concentration of half-maximal effect; for max response: % is set by controls: 0 for no effect and ±100 for the full control effect); settings: ARE-bla HepG2 viability, CellTiter-Glo ATP luminescence, 16 h; max response: stronger effect = lower value
Outline: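 ARE-bla HepG2 cells (2,000/well) rested 5 hrs at 37C/5% CO2, then exposed to compounds in DMSO for 16 hrs. Viability was read in the same wells as intracellular ATP by luminescence, 30 min at room temperature after reagent addition.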

[31] = qHTS assay for small molecule antagonists of peroxisome proliferator-activated receptor delta signaling (AID 588535; active = well fitted inhibition curve with a large enough effect in the signal ratio, with a control signal flat, not every such curve was filed as active; the % refers to the signal ratio;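 for max response: cells co-treated with a PPAR-delta agonist as stimulator during compound exposure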); settings: HEK293T PPARd-UAS-bla, beta-lactamase FRET ratio, 18 h; 460 nm channel
Outline: (§1)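 Compounds tested in titration on PPAR-delta-UAS-bla HEK293T cells grown in charcoal/dextran-stripped serum (2%); beta-lactamase activity read via CCF4 emission at 460 and 530 nm.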

[32] = target: Peroxisome proliferator-activated receptor delta (Homo sapiens) (UniProt Q03181); assay: as above
Outline: as §1

[33] = qHTS assay for small molecule agonists of retinoid X receptor alpha signaling (AID 588544; calls by dose curve;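 for activation: 0% = DMSO basal wells and 100% = reference agonist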); settings: HEK293T RXRa-UAS-bla, beta-lactamase reporter, 18 h; 530 nm emission
[34] = target: Retinoic acid receptor RXR-alpha (Homo sapiens) (UniProt P19793); assay: as above
Chain of Retinoic acid receptor RXR-alpha (Homo sapiens) (P19793 whole entry, looked up): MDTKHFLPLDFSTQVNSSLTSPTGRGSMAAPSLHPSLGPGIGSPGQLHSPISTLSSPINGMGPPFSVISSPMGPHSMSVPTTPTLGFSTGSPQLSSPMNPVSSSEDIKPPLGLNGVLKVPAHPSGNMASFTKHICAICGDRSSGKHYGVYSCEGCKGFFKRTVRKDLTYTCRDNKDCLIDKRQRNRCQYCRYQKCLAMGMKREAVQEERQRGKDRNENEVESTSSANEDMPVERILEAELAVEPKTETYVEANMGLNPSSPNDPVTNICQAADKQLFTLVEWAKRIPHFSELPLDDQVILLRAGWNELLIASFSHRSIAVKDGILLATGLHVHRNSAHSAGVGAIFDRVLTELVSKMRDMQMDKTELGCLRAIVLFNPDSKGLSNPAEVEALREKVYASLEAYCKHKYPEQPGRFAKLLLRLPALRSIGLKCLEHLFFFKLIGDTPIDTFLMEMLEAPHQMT

[35] = target: Thyroid hormone receptor beta (Homo sapiens) (UniProt P10828); assay: qHTS assay for small molecule agonists of thyroid hormone receptor beta signaling (AID 588545; calls by dose curve;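 note: 0% = DMSO only and 100% = 10 nM T3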)
Chain of Thyroid hormone receptor beta (Homo sapiens) (P10828 whole entry, looked up): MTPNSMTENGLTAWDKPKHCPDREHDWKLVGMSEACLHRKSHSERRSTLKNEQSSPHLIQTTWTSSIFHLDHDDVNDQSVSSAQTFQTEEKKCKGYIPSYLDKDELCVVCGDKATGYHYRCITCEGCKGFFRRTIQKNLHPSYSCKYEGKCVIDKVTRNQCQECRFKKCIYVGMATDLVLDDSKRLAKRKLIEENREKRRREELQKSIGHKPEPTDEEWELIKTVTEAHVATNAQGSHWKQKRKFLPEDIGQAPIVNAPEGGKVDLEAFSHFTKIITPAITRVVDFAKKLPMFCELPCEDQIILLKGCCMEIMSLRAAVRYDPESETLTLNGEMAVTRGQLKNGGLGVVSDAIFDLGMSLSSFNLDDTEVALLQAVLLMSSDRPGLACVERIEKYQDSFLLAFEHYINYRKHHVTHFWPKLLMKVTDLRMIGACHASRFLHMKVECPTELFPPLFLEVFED
Outline: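 TR-UAS-bla-GripTite HEK 293 cells in medium with 2% charcoal/dextran FBS, 0.1 mM NEAA and 1 mM sodium pyruvate were treated with titrated compounds for 18 hrs at 37 C. Beta-lactamase reporter was read with CCF4 dye (ex 405, em 460/530 nm); EC50 from Hill fits.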

[36] = qHTS assay for small molecule activators of the nuclear factor-kappa B (NF-kB) signaling pathway (AID 651749; active = well fitted activation curve with a large enough effect in the signal ratio; the % refers to the signal ratio; note: series mostly up to about 77 µM; % of control where 0% means no effect); settings: NF-kB-bla ME-180 cells, beta-lactamase FRET ratio, 16 h; activation: stronger effect = higher value
Outline: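 Beta-lactamase reporter expression, controlled by NF-kB response elements in ME-180 cells, was quantified fluorometrically via FRET disruption; cells at 2,000/well had been incubated with 23 nL test compound for 16 hr.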

[37] = qHTS assay for environmental chemicals that activate the Aryl hydrocarbon Receptor (AhR) signaling pathway (AID 651777); settings: 1A2-DRE human hepatoma cells, luciferase, 24 h; activation: stronger effect = higher value; note: % of control where 0% means no effect; nearly all actives have a fitted effect of over 15% in size
Outline: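 Luminescence read-out: One-Glo added for 30 min at RT after 24 hr compound treatment (37 C, 5% CO2) of human hepatoma cells expressing a DRE/CYP1A2 promoter–luciferase reporter; increased signal indicates AhR activation.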

[38] = target: Peroxisome proliferator-activated receptor alpha (Homo sapiens) (UniProt Q07869); assay: qHTS assay for small molecule agonists of the peroxisome proliferator-activated receptor alpha (PPARalpha) signaling pathway (AID 651778); settings: PathHunter PPARalpha complementation, chemiluminescence, 6 h; max response: stronger effect = higher value; note: % of control where 0% means no effect
Chain of Peroxisome proliferator-activated receptor alpha (Homo sapiens) (Q07869 whole entry, looked up): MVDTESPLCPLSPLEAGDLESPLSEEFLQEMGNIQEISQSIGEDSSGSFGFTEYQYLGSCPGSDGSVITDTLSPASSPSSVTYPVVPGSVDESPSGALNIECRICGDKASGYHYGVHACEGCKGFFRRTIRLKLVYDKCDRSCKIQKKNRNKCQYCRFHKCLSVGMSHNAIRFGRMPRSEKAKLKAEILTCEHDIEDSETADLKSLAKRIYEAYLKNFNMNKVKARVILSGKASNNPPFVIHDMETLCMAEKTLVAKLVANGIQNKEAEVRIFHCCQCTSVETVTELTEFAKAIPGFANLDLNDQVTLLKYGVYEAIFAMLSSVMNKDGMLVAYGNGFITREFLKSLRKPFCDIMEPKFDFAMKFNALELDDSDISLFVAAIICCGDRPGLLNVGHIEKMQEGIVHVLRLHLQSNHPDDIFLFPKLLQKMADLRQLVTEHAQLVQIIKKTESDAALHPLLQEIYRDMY
Outline: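 Cells plated at 2,000/well and held overnight at 37 C, 5% CO2, then compound added by pin tool for 6 hr; after PathHunter detection reagent and 60 min at room temperature, chemiluminescence from enzyme complementation was read.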

[39] = qHTS assay for small molecule agonists of the antioxidant response element (ARE) signaling pathway measured by Nrf2-dependant transcriptional activity (AID 720636; active = well fitted curve in the direction sought with a large enough effect in the repeat runs; an effect the other way counts as inactive or inconclusive; note: % of control where 0% means no effect)
Outline: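 HepG2 ARE-luc reporter line, 1% dialyzed FBS; 6 hr attachment at 37 C, compound pinned in, 16 hr at 37 C/5% CO2; ONE-Glo, 30 min RT, luminescence read.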

[40] = qHTS assay for cell viability of HEK293 cells (AID 743288); settings: ATP luminescence (CellTiter-Glo), 18 h; max response: stronger effect = lower value
Outline: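 Steps: plate 2,000 parental HEK293 cells per well; incubate ≥5 h, 37 C; add compounds in DMSO; incubate 18 h, 37 C; add CellTiter-Glo; wait 30 min at room temperature; read luminescence.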

[41] = qHTS assay for cell viability of the p53RE-bla HCT-116 cell line (AID 743292)
Outline: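 Luminescent ATP quantitation (CellTiter-Glo) served as the viability read-out; reagent was added after 16 h compound exposure at 37 C and read after 30 min at room temperature. Cells: p53RE-bla HCT-116, 4,000 per well.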

[42] = target: Nuclear receptor subfamily 1 group I member 2 (Rattus norvegicus) (UniProt Q9R1A7); assay: qHTS assay for small molecule activators of the rat pregnane X receptor (rPXR) signaling pathway (AID 651751; call rule not given here; note: 0% is about no effect); settings: rPXR reporter cells, luciferase (One-Glo), 24 h
Chain of Nuclear receptor subfamily 1 group I member 2 (Rattus norvegicus) (Q9R1A7 whole entry, looked up): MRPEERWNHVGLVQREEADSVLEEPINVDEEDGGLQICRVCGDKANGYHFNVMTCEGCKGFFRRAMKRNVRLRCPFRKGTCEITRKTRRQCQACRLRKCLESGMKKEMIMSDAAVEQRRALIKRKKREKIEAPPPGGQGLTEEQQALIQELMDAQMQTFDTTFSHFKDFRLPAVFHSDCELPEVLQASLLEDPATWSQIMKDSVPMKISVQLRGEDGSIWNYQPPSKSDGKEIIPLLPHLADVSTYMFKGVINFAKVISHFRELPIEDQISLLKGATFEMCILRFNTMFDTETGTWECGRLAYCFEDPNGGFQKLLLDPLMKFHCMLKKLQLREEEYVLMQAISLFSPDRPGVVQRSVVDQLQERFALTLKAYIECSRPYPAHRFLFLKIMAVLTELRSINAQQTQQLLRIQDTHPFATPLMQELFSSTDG

ClC1=C(Cl)C(Cl)(Cl)C(Cl)=C1Cl
active: Potency [1] 5.01 µM | Potency [2] 7.94 µM | Potency [3] 6.31 µM | Potency [4] 6.31 µM | Potency [5] 3.98 µM | Potency [6] 6.31 µM | Potency [7] 6.31 µM | Potency [8] 6.31 µM | Potency [9] 5.01 µM | Potency [10] 6.31 µM | Potency [11] 7.94 µM | Potency [12] 3.16 µM | Potency [13] 3.16 µM | Potency [14] 5.01 µM | Potency [15] 6.31 µM | Potency [16] 7.94 µM | Potency [17] 6.31 µM | Potency [18] 7.94 µM | Potency [19] 7.94 µM | Potency [20] 6.31 µM | Potency [21] 3.16 µM | Potency [22] 10 µM | Potency [25] 22.4 µM | Potency [28] 29.8 µM | Potency [29] 11.9 µM | Potency [30] 35.5 µM
inactive: Potency [23] | outcome [24] | Potency [26] | activation [27] 12.3% | max response [30] -1.05%

Cc1ccc(N(C)C)cc1
inactive: outcome [24]

O=C(O)[C@@H]1[C@H](C(=O)O)[C@@]2(Cl)C(Cl)=C(Cl)[C@]1(Cl)C2(Cl)Cl
inactive: Potency [23] | outcome [24] | Potency [32] | Potency [34] | Potency [35] | activation [27] -1.67% | activation [36] -0.556% | activation [37] 1.48% | max response [38] 0.99% | Potency [39] | max response [30] -22.8% | max response [40] -18.3% | Potency [41] | max response [42] 4.23%
2.51%: max response [31]
-1.73%: max response [33]
